According to PubChem BioAssay (EPA / NIEHS):
Records with an inconclusive call do not appear. More than one record can exist for a structure, and the calls need not agree. Activity calls are given as the source filed them. How the source made its calls, unless noted: active means hit-call score of the fitted dose curve at least 0.9, where 1 is the maximum; inactive means score below 0.9.

How the values were obtained:
[1] = CCTE_Harrill_HTTr_Viability_MCF7: CCTE's 6-hour Cell Viability Assessment for the High-Throughput Transcriptomics (HTTr) Platform, in MCF-7 cells cultured in DMEM + 10% fetal bovine serum, Harrill Lab (AID 2284010)
In short: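 Viability measured through PI dye exclusion by high-content imaging at 6 h post-dosing.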

[2] = CCTE_Harrill_HTTr_Apoptosis_MCF7: CCTE's 6-hour Apoptosis Assessment for the High-Throughput Transcriptomics (HTTr) Platform, in MCF-7 cells cultured in DMEM + 10% fetal bovine serum, Harrill Lab (AID 2284011)
In short: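 Apoptosis in MCF-7 cells grown in DMEM with 10% fetal bovine serum was scored after a six hour exposure by high content imaging of caspase-3/7 activation (CellEvent Caspase 3/7 Green), with DMSO serving as negative control and baseline.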

[3] = CCTE_Harrill_HTTr_CellCount_MCF7: CCTE's Cell Proliferation Assessment for the High-Throughput Transcriptomics (HTTr) Platform, Harrill Lab (AID 2284012; active means hit-call score of the fitted dose curve at least 0.9, where 1 is the maximum;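 further: count of Hoechst-stained nuclei per well by high-content imaging in MCF-7 cells; cells exposed to compound for six hours; intended direction is loss of nuclei count meaning fewer cells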)
In short: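 Nuclei counting (Hoechst, high content imaging) in MCF-7 after a 6 h treatment at eight concentrations. Activity fitted bidirectionally, DMSO as negative control.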

[4] = CCTE_Shafer_MEA_acute_spike_number: CCTE's Neural Acute Assay for Total Number of Spikes, Shafer Lab (AID 2284008);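 on AC50: curve fitted for decrease in spike count so AC50 reflects inhibitors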
In short: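 Using an adaptive detector set to 8x rms noise, spikes were counted in 40-min windows before and after compound addition (0.03-40 uM) to rat cortical networks at 37 C; the well-level change from baseline was analysed relative to DMSO.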

[5] = CCTE_Shafer_MEA_acute_firing_rate_mean: CCTE's Neural Acute Assay for Mean Firing Rate, Shafer Lab (AID 2284009);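 further: analyzed for loss of signal so actives lower firing rate relative to DMSO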
In short: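 Read-out: well-mean spike rate (spikes/recording length/electrodes), % change from 40 min pre-dose baseline to 40 min with compound. Rat cortical cultures, DIV 13 or 15, 37 C; 0.03-40 uM; DMSO as negative control.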

[6] = CCTE_Shafer_MEA_acute_burst_number: CCTE's Neural Acute Assay for Single-Electrode Bursts, Shafer Lab (AID 2284013)
In short: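 Rat cortical cultures, DIV 13/15; 40 min baseline, then 40 min with compound 0.03-40 uM, 37 C. Spikes: 300-5000 Hz band-pass, threshold 8x rms noise. Readout = % change in single-electrode bursts vs baseline, loss-of-signal fit.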

[7] = CCTE_Shafer_MEA_acute_burst_duration_mean: CCTE's Neural Acute Assay for Mean Burst Duration, Shafer Lab (AID 2284014);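 further: hits are decreases in mean burst duration relative to DMSO controls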
In short: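 Primary rat cortical neurons on 16-electrode MEA wells, treated on DIV 13 or 15 with compound (0.03-40 uM; ≥3 wells each). 40-min baseline and 40-min exposure recordings at 37 C; percent change in mean burst duration per well versus DMSO.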

[8] = CCTE_Shafer_MEA_acute_interburst_interval_mean: CCTE's Neural Acute Assay for Mean Interburst Interval, Shafer Lab (AID 2284016);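 further: percent change of mean interburst interval versus each well's own pre-dose baseline; curves fitted for decrease in interburst interval relative to DMSO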
In short: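 Primary rat cortical neurons on 16-electrode MEA wells were recorded 40 min at baseline on DIV 13 or 15, then 40 min after compound (0.03-40 uM), at 37 C. Value is percent change in mean interburst interval per well, DMSO as negative control.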

[9] = CCTE_Shafer_MEA_acute_burst_percentage_mean: CCTE's Neural Acute Assay for Percentage of Spikes in a Burst, Shafer Lab (AID 2284017);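 on AC50: curve fitted for loss of signal so potency reflects decreased burst percentage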
In short: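 Primary rat cortical neurons on 16-electrode MEA wells; 40 min baseline recorded at DIV 13 or 15, then 40 min after compound (0.03-40 uM) at 37 C. Well-mean fraction of spikes in single-electrode bursts; percent change from baseline, DMSO as negative control.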

[10] = CCTE_Shafer_MEA_acute_burst_percentage_std: CCTE's Neural Acute Assay for Standard Deviation of Burst Percentage, Shafer Lab (AID 2284018);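 further: fitted in the negative direction so actives lower burst percentage SD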
In short: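 Primary rat cortical neurons on 16-electrode MEA wells were recorded 40 min at baseline (DIV 13 or 15), then 40 min after compound (0.03-40 uM), at 37 C. Well value is SD across electrodes of spikes-in-bursts/total spikes; endpoint is percent change, DMSO-referenced.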

[11] = CCTE_Shafer_MEA_acute_per_network_burst_spike_number_mean: CCTE's Neural Acute Assay for Average Number of Spikes in a Network Burst, Shafer Lab (AID 2284019);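 on AC50: curve fitted for loss of signal so actives reduce spikes per network burst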
In short: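 Primary rat cortical neurons on 16-electrode MEA wells, DIV 13 or 15, 37 C; 40-min baseline then 40-min recording with compound (0.03-40 uM). Spikes per network burst (total spikes/number of bursts) expressed as percent change from baseline, DMSO reference.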

[12] = CCTE_Shafer_MEA_acute_per_network_burst_spike_number_std: CCTE's Neural Acute Assay for Standard Deviation of Number of Spikes in a Network Burst, Shafer Lab (AID 2284020);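 further: fitted for decrease in spike-number SD versus DMSO so actives lower it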
In short: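 Primary rat cortical neurons on 48-well MEAs (16 electrodes/well) recorded at DIV 13 or 15: 40-min baseline, then 40 min with compound (0.03-40 uM), 37 C. Value is percent change in SD of spikes per network burst, relative to DMSO.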

[13] = CCTE_Shafer_MEA_acute_per_network_burst_electrodes_number_mean: CCTE's Neural Acute Assay for Mean Number of Electrodes in a Network Burst, Shafer Lab (AID 2284021);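 further: curves fitted for decreases only so hits reduce electrodes per burst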
In short: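 Percent change from baseline in average electrode count per network burst, rat cortical cultures on 48-well MEAs; 40-min recordings each side of exposure, DIV 13 or 15; threshold 8x rms noise; DMSO as negative control.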

Measured: AC50

S=C1NCCN1
inactive: [1] | [2]

CNC(=O)Oc1cccc2c1OC(C)(C)O2
inactive: [1] | [2] | [3]

CCCCN(CC)c1c([N+](=O)[O-])cc(C(F)(F)F)cc1[N+](=O)[O-]
inactive: [1] | [2]

CC(=NC#N)N(C)Cc1ccc(Cl)nc1
inactive: all assays above

CCNc1nc(Cl)nc(NC(C)(C)C#N)n1
inactive: [1] | [2]

COc1cccc(C(=O)NN(C(=O)c2cc(C)cc(C)c2)C(C)(C)C)c1C
inactive: [1] | [2] | [3]

CCc1cnc(C2=NC(C)(C(C)C)C(=O)N2)c(C(=O)O)c1 (configuration not stated)
inactive: all assays above

CCOP(=S)(OCC)Oc1ccc2c(C)c(Cl)c(=O)oc2c1
inactive: [1] | [2] | [3] | [7] | [10]
active: [4] 1.85 µM | [5] 1.85 µM | [6] 1.94 µM | [8] 4.19 µM | [9] 3.9 µM | [11] 1.99 µM | [12] 4.38 µM | [13] 4.12 µM

CSc1nc(NC(C)C)nc(NC(C)C)n1
inactive: [1] | [2] | [3]

CNc1cnn(-c2cccc(C(F)(F)F)c2)c(=O)c1Cl
inactive: [1] | [2] | [3]

CC(C)[C@H](C(=O)O[C@H](C#N)c1cccc(Oc2ccccc2)c1)c1ccc(Cl)cc1
active: [6] 0.928 µM | [9] 0.958 µM | [13] 0.0691 µM
not listed: [3]
inactive: all other assays above

CCCCSP(=O)(SCCCC)SCCCC
inactive: [1] | [2]

CCOP(=O)(OCC)Oc1cc(C)nc(C(C)C)n1
inactive: [1] | [2] | [3]

Nc1nc(N)nc(NC2CC2)n1
inactive: [1] | [2] | [3]

CC(Oc1cccc(Cl)c1)C(=O)O (configuration not stated)
inactive: [1] | [2]

C#CC(C)(C)NC(=O)c1cc(Cl)cc(Cl)c1
inactive: [1] | [2]

CCOP(=S)(OCC)Oc1ccc([N+](=O)[O-])cc1
inactive: [1] | [2] | [3]

CNC(=O)ON=C(C)SC
inactive: [1] | [2]

CN(C)NC(=O)CCC(=O)O
not listed: [3]
inactive: all other assays above

CCOP(=S)(OCC)OC(Cl)C(Cl)(Cl)Cl (configuration not stated)
inactive: [1] | [2] | [3]

Cc1ccn2nc(S(=O)(=O)Nc3c(F)cccc3F)nc2n1
not listed: [3]
inactive: all other assays above

COc1cc(OC)nc(Sc2cccc(Cl)c2C(=O)O)n1
not listed: [3]
inactive: all other assays above

CN(C)C(=O)Nc1cccc(C(F)(F)F)c1
inactive: [1] | [2]

CC1=NNC(=O)N(/N=C/c2cccnc2)C1
inactive: all assays above

CCOP(=S)(OCC)Oc1cc(C)nc(C(C)C)n1
inactive: [1] | [2] | [3]

CCOP(=O)(SC(C)CC)N1CCSC1=O (configuration not stated)
inactive: [1] | [2]

COP(=O)(NC(C)=O)SC (configuration not stated)
inactive: [4] | [5] | [1] | [2] | [3] | [6] | [7] | [8] | [9] | [10] | [11] | [12] | [13]
active: [8] 0.0544 µM | [9] 0.792 µM | [10] 4.26 µM | [12] 0.299 µM
